A selection: hits, their analogues and other compounds. The true share with any hit is near 6.2%.
KinaseGlo FLuc: Counterscreen for Luciferase (Kinase-Glo TM) Inhibition. 200,000 compounds, 0.28% hits. AID 1379, 2008. Potency, µM (top dose mostly 38.3 µM), for the others: at the highest dose activity change, negative = inhibition, hits mostly inhibitors. Luciferin 4-monooxygenase (Photuris pensylvanica), Q27757. Kinase-Glo luciferase, ATP luminescence, 8 min; note: nearly all actives have a fitted effect of over 60% in size
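Recombinant Kinase-Glo luciferase, 10 uM ATP (linear range), luciferin; imidazole pH 7.2 / KCl / MgCl2 / Tween / BSA buffer; 8 min RT; luminescence.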
Gal4-VP16 FLuc: VP16 counterscreen qHTS for inhibitors of ROR gamma transcriptional activity | Potency, µM (series often up to 53.6 µM), without a hit: at the highest dose activity, negative = inhibition, usual class: inhibitors | Drosophila S2 Gal4-VP16 UAS-luciferase, luminescence, 20 h | 310,000 compounds, 3.5% hits;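 note: Gal4-VP16 expression switched on by copper sulfate through the metallothionein promoter; nearly all actives have a fitted effect of over 50% in size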
RORgamma inh: qHTS for inhibitors of ROR gamma transcriptional activity | Potency, µM (doses to about 53.6 µM), for the others: at the top dose activity change, negative = inhibition, most hits filed as inhibitors | AID 2551, 2010 | Nuclear receptor ROR-gamma (Mus musculus), P51450 | 310,000 compounds, 5.4% hits | Drosophila S2 Gal4-RORgamma UAS-luciferase reporter, 20 h; note: nearly all actives have a fitted effect of over 60% in size
Target sequence (P51450 whole entry, looked up, the tested form may be a part): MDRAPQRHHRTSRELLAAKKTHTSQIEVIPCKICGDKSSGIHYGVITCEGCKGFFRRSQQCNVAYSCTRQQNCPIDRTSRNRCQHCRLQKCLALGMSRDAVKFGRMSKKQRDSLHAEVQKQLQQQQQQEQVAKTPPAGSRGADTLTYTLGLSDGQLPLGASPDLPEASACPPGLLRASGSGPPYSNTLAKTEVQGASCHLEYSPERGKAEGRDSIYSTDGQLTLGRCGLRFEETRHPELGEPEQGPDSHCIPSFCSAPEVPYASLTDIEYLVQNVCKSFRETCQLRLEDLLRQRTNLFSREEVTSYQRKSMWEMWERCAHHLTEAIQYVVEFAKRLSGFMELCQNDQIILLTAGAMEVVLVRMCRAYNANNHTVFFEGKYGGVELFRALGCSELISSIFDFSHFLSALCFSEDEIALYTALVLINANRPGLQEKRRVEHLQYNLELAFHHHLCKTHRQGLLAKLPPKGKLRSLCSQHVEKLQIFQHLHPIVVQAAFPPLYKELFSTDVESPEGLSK
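Schneider cells (Drosophila), stable Gal4 DBD–ROR gamma + UAS-luc; 1 hr cmpd preincubation; Cu2+ induction 700 uM final; 20 hr ambient; luminescence.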
Starred values were filed as active, the others as inactive; ? = inconclusive; / = no result shown; [ ] = remark or other dose. Calls come from the whole dose curve; as a rule, active = well fitted curve in the direction sought with a large enough effect; inconclusive = small, poorly fitted or top-dose-only effect, or another doubt; inactive = no such curve, though single readings can be large; an effect the other way counts as inactive or inconclusive. % is set by controls: 0 for no effect and ±100 for the full control effect; potency is the fitted concentration of half-maximal effect.

SMILES	KinaseGlo FLuc	Gal4-VP16 FLuc	RORgamma inh
CC1CCN(C(=O)COC(=O)CCCN2C(=O)c3cccc4cccc(c34)C2=O)CC1	/	-10%	-9%
CCn1c(SCC(=O)NCc2ccco2)nnc1-c1ccncc1	-2%	12%	7%
CC1CCCCC1NC(=O)CSc1ccc([N+](=O)[O-])cc1 (stereo not given)	/	-1%	0%
COC(=O)c1ccccc1NC(=S)NC(=O)CC(C)C	2%	?	13µM*
COc1cc(NC(=O)c2cc3nc(-c4ccccc4)cc(-c4ccccc4)n3n2)cc(OC)c1OC	1%	0%	13%
Cc1c(C(C)(C)O)[nH]c2ccc(C(F)(F)F)cc12	/	-21%	?
CCOC(=O)Cn1ccc(-c2ccccc2)c(C#N)c1=O	1%	-2%	8%
CCCCNC(=S)Nc1ccc(C(F)(F)F)cc1	2%	13µM*	4.5µM*
CCC(CC)NC(=O)Nc1ccc(C)cc1	/	3%	11%
O=C(c1cccc(F)c1)N1CCC2(CC1)CN(c1ccc(-c3ccccc3)cc1)C2	1%	16µM*	11%
NS(=O)(=O)c1ccc(CCNC(=O)C2CCCO2)cc1 (stereo not given)	/	-8%	6%
CSc1ccccc1NC(=O)CSc1nnc(CNC(=O)c2ccccc2F)n1C	/	5%	0%
O=C(CNS(=O)(=O)c1ccccc1)NCc1cccnc1	0%	-15%	1%
Cn1c(CNc2ccc(Cl)cc2)nc2ccccc21	-6%	?	?
CCOC(=O)c1ccc(NC(=O)Oc2cc(C)c(Cl)cc2C(C)C)cc1	/	-16%	14%
COc1ccc(NC(=O)N2CC[C@@]3(CCCNC3)C2)cc1	-5%	-13%	24%
CC(C)(C)NC(=O)CSc1nc2ccccc2c(=O)[nH]1	/	0%	-19%
CCOc1ccc(C(=O)Nc2ccc(N3CCN(C)CC3)cc2)cc1[N+](=O)[O-]	2%	-17%[10 µM]	-1%
COc1ccc(NC(=O)CS(=O)(=O)c2ccccc2Cl)cc1	/	3%	16%
O=C(NC(=S)N1CCCCC1)C12CC3CC(CC(C3)C1)C2	-1%	13µM*	7.1µM*
O=C(N/N=C/c1cc(Br)ccc1OC(=O)c1ccc(Br)cc1)c1ccncc1	/	5µM*	2.8µM*
Cc1ccc(C(=O)Nc2nc3ccccc3c(=O)s2)cc1	-3%	?	14µM*
CC12CCC=CC1C(c1ccc(C(F)(F)F)cc1)N(Cc1ccccc1)C2=O (stereo not given)	/	2%	?
COc1ccc(Cl)cc1NC(=O)CC(=O)Nc1cc(Cl)ccc1OC	/	-8%	17%
Cc1ccccc1Oc1nc(-c2ccccn2)nc2ccccc12	/	1.3µM*	0.32µM*
SMILES	KinaseGlo FLuc	Gal4-VP16 FLuc	RORgamma inh
CCN(CC)c1ccc(/C=N/Nc2nn[nH]n2)cc1	/	-4%	-30%
CC(SCc1ccc(C(=O)O)o1)c1ccc(C(=O)O)o1 (stereo not given)	/	1%	-18%
Cc1nn(-c2ccccc2)c(N2CCCC2)c1/C=N/NC(=O)c1ccccc1O	1%	10µM*	10µM*
CN(C)S(=O)(=O)c1ccc(C(=O)NCCc2ccco2)cc1	/	?	33%
C/C(=N/Nc1nc(-c2ccccc2)cc(-c2ccc(F)cc2)n1)c1cccc(N)c1	-4%	14µM*	11µM*
CN1CCCC2(CCN(C(=O)c3cccc(F)c3)CC2)C1	-1%	6%	-6%
Cc1ccc2nc(NC(=O)c3ccc(-c4nc5ccccc5s4)s3)sc2c1	-4%	6%	7.9µM*
C#C[C@]1(OC(C)=O)CC[C@H]2[C@@H]3CCC4=CC(=O)CC[C@@H]4[C@H]3CC[C@@]21C	-1%[39.9 µM]	1%	?
COc1ccc(CCNC(=O)C(=O)NCC2OCCN2S(=O)(=O)c2ccc(OC)c(OC)c2)cc1 (stereo not given)	/	3%	-2%
CCOC(=O)C(=O)/C(C#N)=C/Nc1ccccc1	-2%	1%	22%
Cc1ccc(N(C)S(=O)(=O)c2cccc(C(=O)Nc3nc4ccccc4[nH]3)c2)cc1	-2%	1.1µM*	1.3µM*
CC(C)(C)n1nc2c(c1NC(=O)c1ccc(C(F)(F)F)cc1)CS(=O)(=O)C2	/	0%	-1%
Cc1ccc(Cl)cc1NC(=O)CSc1nnc(C)n1-c1ccccc1	12%	5.6µM*	4µM*
Cc1ccc(N=C2NC(=O)/C(=C/c3cn(C)c4ccccc34)S2)cc1C	-2%	?	13µM*
Cc1ccc2oc3nc(C)c(C(=O)O)cc3c(=O)c2c1	4.5µM*	?	-25%
Cc1cccc(-n2c(C)c(-c3ccccc3)[nH]c2=S)c1	/	7.9µM*	1.1µM*
C[C@H](CCC(=O)O)[C@H]1CC[C@H]2[C@H]3C(C[C@H](O)[C@]12C)[C@@]1(C)CC[C@@H](O)C[C@H]1C[C@H]3O (stereo not given in full)	0%	-1%	2%
C/C(CC(=O)NC1CCCCC1)=N\NC(=O)COc1ccc(C)cc1Br	-2%	25%	2%
CC(C)(C)CN1CCN(Cc2c[nH]c3ccccc23)CC1CCO (stereo not given)	/	-5%	11%
CC(C)CC(=O)Nc1ccccc1-c1nnn(CC(=O)N2CCc3ccccc3C2)n1	-1%	-1%	28%
O=C(/C=C/c1ccco1)NC(=S)Nc1ccc(N2CCCC2)cc1	-1%	3.2µM*	2µM*
N#CCc1cnc2ccccc2n1	/	-5%	-3%
Cc1onc(-c2ccccc2)c1C(=O)NC(=S)NNC(=O)c1ccncc1	2%	?	?
CSc1nnnn1-c1cccc(O)c1	4%	-5%	2%
COc1cc(C2Nc3ccc4ncccc4c3C3=C2C(=O)CC(C)(C)C3)cc(OC)c1O (stereo not given)	-5%	-9%	-23%
SMILES	KinaseGlo FLuc	Gal4-VP16 FLuc	RORgamma inh
CC1(C)C2CC=C(/C=N/NC(=O)c3ccccc3Br)C1C2 (stereo not given)	1%	-4%	2%
COc1cc(C(=O)Nc2nncs2)cc(OC)c1OC	-5%	-1%	-16%
COc1cc(OC)nc(-n2ncc(Br)c(Br)c2=O)n1	0%	4.5µM*	2.2µM*
CCCCNC(=O)Nc1cc(C)on1	1%	?	9%
CCN(CC)c1ccc(NC(=S)NC(=O)c2ccco2)cc1	1%	16µM*	4µM*
FC(F)(F)c1ccc(Cl)c(-n2c(Cc3cccs3)n[nH]c2=S)c1	/	5%	?
NCCC[C@@H](CC(=O)N[C@@H]1CCNC[C@H]1C(=O)N[C@H](CC(=O)N[C@@H](CCC(=O)O)CC(=O)O)Cc1ccccc1)NC(=O)C[C@H](Cc1c[nH]c2ccccc12)NC(=O)[C@@H]1CNCC[C@H]1N	-2%	-3%	7%
CCCOc1ccc(-c2cc(C(=O)NCC3CCCO3)c3ccccc3n2)cc1 (stereo not given)	-2%	-8%	26%

Screens: PubChem, National Center for Advancing Translational Sciences (NCATS)
